Structures are written as SMILES. Where “and” joins values, the source holds several entries; their conditions need not be identical. Equal entries are not always repeated. Records with an inconclusive call do not appear. Entries that show only a call come without a potency. The source holds several records for some structures; these can differ, active in one and inactive in another. Calls of active or inactive are those of the source. Calls follow the shape of the full dose curve.
Potency is read from the fitted curve at half-maximal effect.

The nature of one assay: qHTS assay for small molecules that induce genotoxicity in human embryonic kidney cells expressing luciferase-tagged ATAD5 - cell viability (AID 651634). Also: nearly all actives have a fitted effect of over 25% in size. Particulars: HEK293T ATAD5-luc cells viability, CellTiter-Fluor, 15.5 h; series mostly up to 83.3 µM. The gist of the method:
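HEK293T cells carrying luciferase-tagged ATAD5, 2,000 cells/well, exposed to compound for 15.5 hr at 37C. Viability read as live-cell protease activity by CellTiter-Fluor fluorescence after 30 min at 37C.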
Background: In qHTS, concentration-response curves come from the screen itself.
`CCCCCCC(C)O` (stereo unspecified): the Potency result is “inactive”.

As to `C1COCCN1`, the Potency result was “inactive”.

Regarding `CCCCCC1C(=O)CCC1CC(=O)OC` (stereo unspecified), the Potency entry is “inactive”.

For `O=Cc1ccccc1C=O`, the Potency was 21.1 µM (active).

With `OCCNCCO`, the Potency result is “inactive”.

With `CN(C)CCCN1c2ccccc2Sc2ccc(Cl)cc21`, the Potency entry is “inactive”.

In the case of `OC[C@H]1O[C@@H]2O[C@H]3[C@H](O)[C@@H](O)[C@@H](O[C@H]4[C@H](O)[C@@H](O)[C@@H](O[C@H]5[C@H](O)[C@@H](O)[C@@H](O[C@H]6[C@H](O)[C@@H](O)[C@@H](O[C@H]7[C@H](O)[C@@H](O)[C@@H](O[C@H]1[C@H](O)[C@H]2O)O[C@@H]7CO)O[C@@H]6CO)O[C@@H]5CO)O[C@@H]4CO)O[C@@H]3CO`, the Potency entry is “inactive”.

Turning to `Nc1ccc2c(c1)C(=O)c1ccccc1C2=O`, the Potency entry is “inactive”.

Turning to `O=C(O)CCCCCCCCCCCC(=O)O`, the Potency result is “inactive”.

For `O=C(O)COCCN1CCN(C(c2ccccc2)c2ccc(Cl)cc2)CC1` (stereo unspecified), the Potency entry was “inactive”.

With `COc1ccc(-c2coc3cc(O)cc(O)c3c2=O)cc1`, the Potency entry is “inactive”.

In the case of `C=C[C@@]1(C)CC(=O)[C@]2(O)[C@@]3(C)[C@@H](O)CCC(C)(C)[C@@H]3[C@H](O)[C@H](OC(C)=O)[C@@]2(C)O1`, the Potency result was “inactive”.

In the case of `C1CN(SSN2CCOCC2)CCO1`, the Potency entry was “inactive”.

`CCC(=O)O[C@H]1[C@H](O[C@@H]2[C@@H](C)[C@H](O[C@H]3C[C@@](C)(OC)[C@@H](O)[C@H](C)O3)[C@@H](C)C(=O)O[C@H](CC)[C@@](C)(O)[C@H](O)[C@@H](C)C(=O)[C@H](C)C[C@@]2(C)O)O[C@H](C)C[C@@H]1N(C)C`: the Potency entry is “inactive”.

In the case of `IC(I)I`, the Potency entry is “inactive”.

For the compound `CC1(C)NC(=O)N(c2ccc([N+](=O)[O-])c(C(F)(F)F)c2)C1=O`, the Potency entry was “inactive”.

Take `CC(=O)O[C@]1(C(C)=O)CC[C@H]2[C@@H]3C=C(C)C4=CC(=O)CC[C@]4(C)[C@H]3CC[C@@]21C`: the Potency result is “inactive”.

As to `O=[Se](O)O`, the Potency is 0.687 µM (active).

Turning to `C=C[Si](OCCOC)(OCCOC)OCCOC`, the Potency entry is “inactive”.

In the case of `Cc1ccc(C)c(O)c1`, the Potency entry is “inactive”.

`COc1cc([C@H]2Oc3cc([C@H]4Oc5cc(O)cc(O)c5C(=O)[C@@H]4O)ccc3O[C@@H]2CO)ccc1O`: the Potency result is “inactive”.

`C=CC(C)(O)CCC=C(C)C` (stereo unspecified): the Potency result is “inactive”.

Consider `Cc1ccc(C(C)(C)C)cc1`, for which the Potency entry is “inactive”.

On to `Clc1ccc(Sc2cc(Cl)c(Cl)cc2Cl)cc1`, for which the Potency entry was “inactive”.

With `O=C(O)c1ccc(O)cc1`, the Potency result was “inactive”.

Regarding `Cc1ccc(S(=O)(=O)NCl)cc1`, the Potency entry was “inactive”.

Turning to `CN(Cc1cnc2nc(N)nc(N)c2n1)c1ccc(C(=O)N[C@@H](CCC(=O)O)C(=O)O)cc1`, the Potency result is “inactive”.

As for `O=C(O)c1cc(=O)[nH]c(=O)[nH]1`, the Potency result is “inactive”.

With `CC[C@]12CCCN3CCc4c(n(c5ccccc45)[C@@](O)(C(=O)OC)C1)[C@@H]32`, the Potency result was “inactive”.

For the compound `FC(F)(F)C(Cl)Br` (stereo unspecified), the Potency result is “inactive”.

As to `CC1(C)C(C=C(Cl)Cl)C1C(=O)OCc1cccc(Oc2ccccc2)c1` (stereo unspecified), the Potency entry was “inactive”.

Consider `Cc1cccc(Nc2ccccc2C(=O)O)c1C`, for which the Potency result was “inactive”.

For `[O-]/[N+](=N\O)c1ccccc1`, the Potency entry was “inactive”.

`CC(=O)Oc1ccc(C(c2ccc(OC(C)=O)cc2)c2ccccn2)cc1`: the Potency entry was “inactive”.

The nature of a further assay: qHTS assay for small molecule disruptors of the mitochondrial membrane potential - cell viability (AID 720634). Also: nearly all actives have a fitted effect of over 20% in size. Particulars: HepG2 viability, ATP luminescence (CellTiter-Glo), 1 h; series mostly up to 83.2 µM. The procedure, abridged: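 HepG2 cells, 2,000 per well, attached overnight, then treated 1 hr at 37 C, 5% CO2. Viability read as ATP by CellTiter-Glo luminescence after 30 min at room temperature. Read in the same wells as the m-MPI membrane-potential dye assay.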
Turning to `CCCCCCC(C)O` (stereo unspecified), the Potency result is “inactive”.

As to `C1COCCN1`, the Potency result was “inactive”.

On to `CCCCCC1C(=O)CCC1CC(=O)OC` (stereo unspecified), for which the Potency entry was “inactive”.

Take `O=Cc1ccccc1C=O`: the Potency result was “inactive and 61.1 µM (active)”.

On to `OCCNCCO`, for which the Potency result was “inactive”.

In the case of `CN(C)CCCN1c2ccccc2Sc2ccc(Cl)cc21`, the Potency entry is “inactive”.

Consider `OC[C@H]1O[C@@H]2O[C@H]3[C@H](O)[C@@H](O)[C@@H](O[C@H]4[C@H](O)[C@@H](O)[C@@H](O[C@H]5[C@H](O)[C@@H](O)[C@@H](O[C@H]6[C@H](O)[C@@H](O)[C@@H](O[C@H]7[C@H](O)[C@@H](O)[C@@H](O[C@H]1[C@H](O)[C@H]2O)O[C@@H]7CO)O[C@@H]6CO)O[C@@H]5CO)O[C@@H]4CO)O[C@@H]3CO`, for which the Potency entry is “inactive”.

In the case of `Nc1ccc2c(c1)C(=O)c1ccccc1C2=O`, the Potency result was “inactive”.

For `O=C(O)CCCCCCCCCCCC(=O)O`, the Potency result was “inactive”.

For `O=C(O)COCCN1CCN(C(c2ccccc2)c2ccc(Cl)cc2)CC1` (stereo unspecified), the Potency result is “inactive”.

As for `COc1ccc(-c2coc3cc(O)cc(O)c3c2=O)cc1`, the Potency is 4.9 µM (active) and 13.7 µM (active).

As for `CC(=O)Oc1c(C)c(C)c2c(c1C)CC[C@@](C)(CCC[C@H](C)CCC[C@H](C)CCCC(C)C)O2`, the Potency result was “inactive”.

For the compound `C=C[C@@]1(C)CC(=O)[C@]2(O)[C@@]3(C)[C@@H](O)CCC(C)(C)[C@@H]3[C@H](O)[C@H](OC(C)=O)[C@@]2(C)O1`, the Potency entry is “inactive”.

Take `C1CN(SSN2CCOCC2)CCO1`: the Potency result is “inactive”.

In the case of `CCC(=O)O[C@H]1[C@H](O[C@@H]2[C@@H](C)[C@H](O[C@H]3C[C@@](C)(OC)[C@@H](O)[C@H](C)O3)[C@@H](C)C(=O)O[C@H](CC)[C@@](C)(O)[C@H](O)[C@@H](C)C(=O)[C@H](C)C[C@@]2(C)O)O[C@H](C)C[C@@H]1N(C)C`, the Potency entry was “inactive”.

As to `CC1(C)NC(=O)N(c2ccc([N+](=O)[O-])c(C(F)(F)F)c2)C1=O`, the Potency result is “inactive”.

On to `CN1CCOCC1`, for which the Potency result was “inactive”.

`CC(=O)O[C@]1(C(C)=O)CC[C@H]2[C@@H]3C=C(C)C4=CC(=O)CC[C@]4(C)[C@H]3CC[C@@]21C`: the Potency result was “inactive”.

As for `O=[Se](O)O`, the Potency result is “inactive”.

In the case of `C=C[Si](OCCOC)(OCCOC)OCCOC`, the Potency result was “inactive”.

Regarding `Cc1ccc(C)c(O)c1`, the Potency entry is “inactive”.

`C=CC(C)(O)CCC=C(C)C` (stereo unspecified): the Potency result is “inactive”.

As to `Cc1ccc(C(C)(C)C)cc1`, the Potency result is “inactive”.

Turning to `Clc1ccc(Sc2cc(Cl)c(Cl)cc2Cl)cc1`, the Potency entry was “inactive”.

As for `O=C(O)c1ccc(O)cc1`, the Potency entry is “inactive”.

`Cc1ccc(S(=O)(=O)NCl)cc1`: the Potency entry was “inactive”.

`CN(Cc1cnc2nc(N)nc(N)c2n1)c1ccc(C(=O)N[C@@H](CCC(=O)O)C(=O)O)cc1`: the Potency entry was “inactive”.

Regarding `O=C(O)c1cc(=O)[nH]c(=O)[nH]1`, the Potency result was “inactive”.

Regarding `CC[C@]12CCCN3CCc4c(n(c5ccccc45)[C@@](O)(C(=O)OC)C1)[C@@H]32`, the Potency entry was “inactive”.

Regarding `FC(F)(F)C(Cl)Br` (stereo unspecified), the Potency result is “inactive”.

On to `NCCOCCO`, for which the Potency result is “inactive”.

As to `CN(C)/N=N/c1nc[nH]c1C(N)=O`, the Potency entry was “inactive”.

Consider `CC1(C)C(C=C(Cl)Cl)C1C(=O)OCc1cccc(Oc2ccccc2)c1` (stereo unspecified), for which the Potency entry was “inactive”.

With `Cc1cccc(Nc2ccccc2C(=O)O)c1C`, the Potency result is “inactive”.

Turning to `NCCN`, the Potency entry is “inactive”.

With `[O-]/[N+](=N\O)c1ccccc1`, the Potency result was “inactive”.

Turning to `CC(=O)Oc1ccc(C(c2ccc(OC(C)=O)cc2)c2ccccn2)cc1`, the Potency entry is “inactive”.
